From PubChem BioAssay (Tox21) come the findings set out here.

Molecules are shown by their SMILES. Records with an inconclusive call do not appear. Values without a mark were called inactive. Activity calls are given as the source filed them. Unless noted, the call rests on the fitted dose curve; in most records, active means well fitted curve in the direction sought with a large enough effect in the repeat runs; inconclusive means weak or mixed curves; inactive means no such curve, though single readings can be large; an effect the other way counts as inactive or inconclusive.

The target of experiment [1] is Retinoic acid receptor RXR-alpha (Homo sapiens) (UniProt P19793). Briefly: qHTS assay to identify small molecule agonists of the RXR signaling pathway (AID 1159527; calls by dose curve; further: nearly all actives have a fitted effect of over 35% in size). The procedure, abridged:
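Agonist mode; 9-cis retinoic acid positive control. HEK 293T UAS-bla reporter cells, 2% charcoal-stripped FBS, 16 hr compound exposure at 37 C/5% CO2. LiveBLAzer B/G FRET substrate 2 hr RT; ex 405, em 460/530 nm.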

Experiment [2] can be described thus: qHTS assay to identify small molecule agonists of the RXR signaling pathway - cell viability counter screen (AID 1159529). Further: series mostly up to about 77 µM; nearly all actives have a fitted effect of over 50% in size. The procedure, abridged: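 Luminescence from CellTiter-Glo (30 min, RT) measured viability in the same wells as the beta-lactamase reporter readout. Cells: GeneBLAzer RXR-alpha HEK 293T, 2% charcoal-stripped FBS. Compound exposure 16 hr, 37 C.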
A general note: In qHTS, concentration-response curves come from the screen itself.

A short description of experiment [3]: qHTS assay to identify small molecule antagonists of the retinoid acid receptor (RAR) signaling pathway - cell viability counter screen (AID 1159551). Further: nearly all actives have a fitted effect of over 35% in size. The procedure, abridged:
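C3RL4 RARE-luciferase line; cpds + retinol 1 uM final, 6 h, 37 C/5% CO2; CellTiter-Glo ATP luminescence, 30 min RT.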

A short description of experiment [4]: qHTS assay to identify small molecule antagonists of the estrogen related receptor (ERR) signaling pathway from Tox21 library - cell viability counter screen (AID 1224834). Further: nearly all actives have a fitted effect of over 30% in size. The gist of the method:
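Multiplexed viability counter screen in ERR cells: 17.5 h compound exposure at 37 C, CellTiter-Fluor added, 30 min at 37 C/5% CO2, fluorescence read.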

Experiment [5] concerns the target Luciferin 4-monooxygenase (Photinus pyralis) (UniProt P08659). Nature of the experiment: qHTS assay to identify small molecule inhibitors of firefly luciferase (AID 1224835). Further: series mostly up to about 120 µM; nearly all actives have a fitted effect of over 25% in size. The procedure, abridged: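 Quantitative HTS format; KM concentrations of both substrates. Purified P. pyralis FLuc activity quantified from luminescence images.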
A short description of experiment [6]: qHTS assay to identify small molecule agonists of the constitutive androstane receptor (CAR) signaling pathway - cell viability counter screen (AID 1224836). Further: series mostly up to about 92 µM; nearly all actives have a fitted effect of over 45% in size. The gist of the method: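 Viability read-out: CellTiter-Fluor fluorescence after 23 h compound exposure at 37 C/5% CO2 in double-stable HepG2-CYP2B6-hCAR cells, with PK11195 present at 0.75 uM final; compounds tested in 15-point titration.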

Experiment [7] in a line: qHTS assay to identify small molecule antagonists of the constitutive androstane receptor (CAR) signaling pathway - cell viability counter screen (AID 1224837). Further: series mostly up to about 92 µM; nearly all actives have a fitted effect of over 45% in size. The gist of the method: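 Read-out: CellTiter-Fluor fluorescence after 23 hr at 37 C/5% CO2. Cells: HepG2 double-stable for hCAR and CYP2B6-2.2kb. Compounds tested at 15 concentrations in the presence of CITCO, final concentration 50 nM.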

In experiment [8] the target is Nuclear receptor subfamily 1 group I member 3 (Homo sapiens) (UniProt Q14994). Nature of the experiment: qHTS assay to identify small molecule agonists of the constitutive androstane receptor (CAR) signaling pathway (AID 1224839). Further: nearly all actives have a fitted effect of over 15% in size. Further: potency means the concentration at half of the fitted maximal effect.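 On activation: HepG2 cells stably carrying human CAR and a CYP2B6 luciferase reporter; series mostly up to about 92 µM.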 The gist of the method: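 Luminescence read-out (ONE-Glo, 30 min, room temperature) from double-stable HepG2-CYP2B6-hCAR cells exposed 24 h to 15-point compound series in presence of 0.75 uM PK11195 final.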
Sequence of Nuclear receptor subfamily 1 group I member 3 (Homo sapiens) (Q14994 whole entry, looked up): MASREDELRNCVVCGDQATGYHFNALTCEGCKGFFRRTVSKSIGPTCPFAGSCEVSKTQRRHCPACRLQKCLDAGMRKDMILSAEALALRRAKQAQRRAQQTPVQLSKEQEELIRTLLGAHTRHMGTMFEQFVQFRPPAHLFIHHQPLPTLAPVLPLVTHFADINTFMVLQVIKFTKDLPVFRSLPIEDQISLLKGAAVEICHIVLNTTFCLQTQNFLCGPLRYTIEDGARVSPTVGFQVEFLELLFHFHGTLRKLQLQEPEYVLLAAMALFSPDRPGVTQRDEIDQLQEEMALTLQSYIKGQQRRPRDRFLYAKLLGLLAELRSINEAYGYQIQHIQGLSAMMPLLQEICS

Experiment [9] can be described thus: qHTS assay to identify small molecule antagonists of the estrogen related receptor signaling pathway with the pleiotropic PPARgamma coactivator (PGC) from Tox21 10K library - cell viability counter screen (AID 1224840; active means well fitted cell-killing curve with a large enough effect in the repeat runs, not every such curve was filed as active; further: nearly all actives have a fitted effect of over 40% in size). The procedure, abridged:
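Fluorescence read-out of CellTiter-Fluor viability reagent, added after cells had been exposed to compound in DMSO for 17.5 h at 37 C; 30 min development at 37 C/5% CO2. Cells: PGC/ERR line, 2,000/well.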

The nature of experiment [10]: qHTS assay to identify small molecule antagonists of the estrogen related receptor signaling pathway with the pleiotropic PPARgamma coactivator (PGC) from Tox21 10K library (AID 1224841; call rule not given here; further: series mostly up to about 92 µM; actives are mostly falling curves and most rising ones were filed inactive; nearly all actives have a fitted effect of over 50% in size). The procedure, abridged: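 Luminescence read-out (One-Glo luciferase reagent, 30 min at room temperature) from PGC/ERR cells exposed to DMSO-dissolved test compounds for 18 h at 37 C; cells, 2,000 per well, had been preincubated 6 h before compound transfer.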

Experiment [11] is described as follows: qHTS assay to identify small molecule agonists of the estrogen related receptor signaling pathway with the pleiotropic PPARgamma coactivator (PGC) from Tox21 10K library (AID 1224842). Further: nearly all actives have a fitted effect of over 15% in size. The procedure, abridged: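 PGC/ERR reporter cells (NTP line) were seeded 2,000 per well, rested 6 h at 37 C/5% CO2, then pin-dosed with compounds in DMSO for 18 h at 37 C; luciferase read by One-Glo luminescence after 30 min at room temperature.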

Experiment [12] addresses Nuclear receptor subfamily 1 group I member 3 (Homo sapiens) (UniProt Q14994). Briefly: qHTS assay to identify small molecule antagonists of the constitutive androstane receptor (CAR) signaling pathway (AID 1224838).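 Further: HepG2 cells stably expressing hCAR with CYP2B6 luciferase reporter stimulated by CITCO; nearly all actives have a fitted effect of over 40% in size.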 The procedure, abridged:
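Read-out: ONE-Glo luciferase luminescence after 30 min at room temperature. HepG2-CYP2B6-hCAR double-stable cells, compounds in 15-point titration plus 50 nM CITCO final, 24 h at 37 C/5% CO2.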
On the % scale 0 is the no-effect control and ±100 the full control effect.

Sequence of Luciferin 4-monooxygenase (Photinus pyralis) (P08659 whole entry, looked up): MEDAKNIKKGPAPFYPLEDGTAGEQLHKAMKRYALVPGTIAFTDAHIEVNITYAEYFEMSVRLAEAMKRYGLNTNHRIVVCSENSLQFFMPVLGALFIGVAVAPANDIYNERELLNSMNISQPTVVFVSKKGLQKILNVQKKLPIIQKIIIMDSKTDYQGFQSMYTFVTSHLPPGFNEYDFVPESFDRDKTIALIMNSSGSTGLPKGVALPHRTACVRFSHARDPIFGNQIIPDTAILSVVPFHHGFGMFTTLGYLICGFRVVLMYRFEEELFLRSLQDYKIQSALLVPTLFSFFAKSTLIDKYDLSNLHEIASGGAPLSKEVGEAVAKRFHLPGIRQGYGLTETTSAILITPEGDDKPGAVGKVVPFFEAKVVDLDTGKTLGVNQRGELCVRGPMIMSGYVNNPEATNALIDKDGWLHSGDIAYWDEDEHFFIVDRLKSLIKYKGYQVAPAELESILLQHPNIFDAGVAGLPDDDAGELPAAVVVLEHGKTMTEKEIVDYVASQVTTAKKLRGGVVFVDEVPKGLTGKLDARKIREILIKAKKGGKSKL
Sequence of Retinoic acid receptor RXR-alpha (Homo sapiens) (P19793 whole entry, looked up): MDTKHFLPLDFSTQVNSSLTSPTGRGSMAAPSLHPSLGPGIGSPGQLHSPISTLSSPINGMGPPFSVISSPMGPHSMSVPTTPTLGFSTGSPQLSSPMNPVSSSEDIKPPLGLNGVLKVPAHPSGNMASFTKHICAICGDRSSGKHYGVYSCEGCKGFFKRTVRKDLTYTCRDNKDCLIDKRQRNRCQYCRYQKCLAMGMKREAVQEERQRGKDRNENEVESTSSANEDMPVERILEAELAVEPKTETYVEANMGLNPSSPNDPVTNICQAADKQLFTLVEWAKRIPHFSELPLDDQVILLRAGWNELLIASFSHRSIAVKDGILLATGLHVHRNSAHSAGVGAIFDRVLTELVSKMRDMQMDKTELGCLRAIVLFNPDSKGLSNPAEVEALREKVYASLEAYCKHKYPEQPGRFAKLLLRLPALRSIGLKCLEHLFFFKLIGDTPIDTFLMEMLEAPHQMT

Take `CC/C=C\C#N`: the Potency entry in [1], in experiment [2], in experiment [4], in experiment [5] and in [8] was “inactive” throughout. Moreover, the outcome in [3], in experiment [6], in experiment [7] and in [9] was inactive.
For `CC/C=C\CCCCO`, the Potency result in [1], in [2], in experiment [4] and in experiment [5] was “inactive” throughout. In addition, the compound was classed as inactive in experiment [3], in [6], in experiment [7] and in experiment [9].
For the compound `Nc1[nH]c(=O)ncc1F`, the Potency result in experiment [1], in experiment [2], in [4], in [5], in experiment [10] and in experiment [11] was “inactive” in each case. Also, the call in [3], in experiment [6], in experiment [7] and in [9] was inactive.
For `CCCCCCC(CCCCCCCCCCC(=O)OCC(COC(C)=O)OC(C)=O)OC(C)=O` (stereo not given), the Potency entry in experiment [1], in experiment [2], in experiment [4] and in experiment [5] was “inactive” throughout. Further, the compound was called inactive in [3], in experiment [6], in [7] and in experiment [9].
On to `CC1=CC(C)C(C=O)C(C)C1` (stereo not given), for which the Potency entry in experiment [1], in experiment [2], in [4], in experiment [5] and in [8] was “inactive” in each case. In addition, the call in experiment [3], in experiment [6], in [7] and in experiment [9] was inactive.
On to `CC(C)(C)OC(=O)N1C[C@@H](F)C[C@H]1C(=O)O`, for which the Potency entry in experiment [1], in [2], in experiment [4], in experiment [5] and in [8] was “inactive” throughout. Further, the outcome in experiment [3], in [6], in experiment [7] and in [9] was inactive.
`CSc1nc(NC2CC2)nc(NC(C)(C)C)n1`: the Potency result in [1], in [2], in experiment [4], in [5] and in [12] was “inactive” throughout. Also, the compound was classed as inactive in [3], in experiment [6] and in experiment [7]. The Potency in [8] is 17.2 µM (active).
Turning to `Nc1cc(C(Cl)=C(Cl)Cl)c(S(N)(=O)=O)cc1S(N)(=O)=O`, the Potency entry in experiment [1], in experiment [2], in [4] and in experiment [5] was “inactive” each time. The compound was called inactive in experiment [3], in [6], in experiment [7] and in [9].
With `NC(=S)Nc1cccc2ccccc12`, the activation was 6.32% [at 6.98 µM] in experiment [1] and 2.72% [at 8.39 µM] in [8]. Besides, the activity change, negative = cytotoxicity in [2] is -0.564% [at 6.97 µM]; in experiment [3], 3.14% [at 8.39 µM]; in experiment [7], -0.426% [at 8.39 µM]. Further, the viability change, negative = cytotoxic is 1.64% [at 8.39 µM] in experiment [4], -0.893% [at 8.39 µM] in [6] and 3.04% [at 8.39 µM] in experiment [9]. Further, the activity change, negative = inhibition in experiment [5] was 2.89% [at 10.5 µM]. The activity, negative = inhibition in [12] is 3.74% [at 8.39 µM].
`NC(CS)C(=O)O` (stereo not given): the Potency entry in [1], in experiment [2], in [4] and in experiment [5] was “inactive” each time. The compound was called inactive in experiment [3], in experiment [6], in [7] and in [9].
Consider `O=[N+]([O-])c1ccc(CCO)cc1`, for which the Potency entry in experiment [1], in experiment [2], in experiment [4], in experiment [5], in [12] and in experiment [8] was “inactive” each time. The result in experiment [3], in [6] and in [9] was inactive.
Turning to `NC(=O)CCCCC1CCSS1` (stereo not given), the Potency result in experiment [1], in experiment [2], in [4], in experiment [5], in experiment [12] and in experiment [8] was “inactive” each time. Also, the call in [3], in experiment [6], in experiment [7] and in [9] was inactive.
With `Cc1nccn1CC1CCc2c(c3ccccc3n2C)C1=O` (stereo not given), the Potency result in experiment [1], in [2], in experiment [4], in experiment [5] and in [8] was “inactive” throughout. For the same compound, the result in experiment [3], in [6], in experiment [7] and in experiment [9] was inactive.
In the case of `Nc1ncnc2c1ncn2Cc1c(F)cccc1Cl`, the Potency result in experiment [1], in experiment [2], in experiment [4], in experiment [5], in experiment [10] and in experiment [11] was “inactive” in each case. For the same compound, the compound was called inactive in [3], in [6], in [7] and in [9].
With `Cc1ccccc1C(=O)O`, the Potency entry in [1], in experiment [2], in [4] and in [5] was “inactive” each time. In addition, the compound was called inactive in [3], in [6], in experiment [7] and in [9].
For `CC(C)CCCCCCN`, the Potency result in [1], in experiment [2], in experiment [4], in experiment [12] and in experiment [8] was “inactive” in each case. In addition, the compound was classed as inactive in [3], in [6], in experiment [7] and in [9].
In the case of `CC(O)CN(CCCN(C)C)CCCN(C)C` (stereo not given), the Potency entry in experiment [1], in experiment [2], in [4], in [5], in [12] and in [8] was “inactive” throughout. Moreover, the outcome in experiment [3], in experiment [7] and in [9] was inactive.
With `COc1cc(O)cc(O)c1`, the Potency result in experiment [1], in [2], in experiment [4], in experiment [12] and in experiment [8] was “inactive” throughout. Besides, the result in [3], in experiment [7] and in experiment [9] was inactive.
Regarding `CCOC(=O)[C@H](CCc1ccccc1)N[C@@H](C)C(=O)N1CCC[C@H]1C(=O)O`, the Potency result in [1], in [2], in [5], in experiment [10] and in [11] was “inactive” each time. In addition, the call in [3], in experiment [6], in experiment [7] and in experiment [9] was inactive.
As to `CC(C)N1C(=O)c2ccccc2C1=O`, the Potency result in experiment [1], in experiment [2], in [4], in experiment [12] and in experiment [8] was “inactive” in each case. Besides, the call in experiment [3], in experiment [6], in experiment [7] and in [9] was inactive.
As for `CCCCCCCCCCCCCCCCCCOCC(O)CO` (stereo not given), the Potency entry in experiment [1], in experiment [2], in [4], in experiment [5], in experiment [12] and in experiment [8] was “inactive” in each case. Besides, the outcome in experiment [3], in [7] and in [9] was inactive.
`FC(F)(F)C(F)(F)C(F)(F)C(F)(F)C(F)(F)C(F)(F)C(F)(F)C(F)(F)C(F)(F)C(F)(F)F`: the activation in experiment [1] was 2.2% [at 6.98 µM]. Besides, the values for the activity change, negative = cytotoxicity in [2], in experiment [3] and in experiment [7] were 1.03% [at 6.97 µM], 5.5% [at 8.39 µM] and 0.303% [at 8.39 µM], respectively. The activity change, negative = inhibition in [5] is -2.43% [at 10.5 µM]. The viability change, negative = cytotoxic in experiment [6] was 1.23% [at 8.39 µM]; in experiment [9] it was -2.77% [at 8.39 µM]. Moreover, the activity, negative = inhibition in [12] is 41.9% [at 8.39 µM].
In the case of `NC(=O)c1c(Cl)cccc1Cl`, the Potency entry in experiment [1], in [2], in experiment [5], in [8], in experiment [10] and in experiment [11] was “inactive” throughout. Further, the compound was called inactive in [3], in experiment [6], in [7] and in experiment [9].
